# FBW7 act = FBW7 E3 ligase activators, primary screen, biochemical, AlphaScreen, human; F-box/WD repeat-containing protein 7 (Homo sapiens), Q969H0; AlphaScreen FBW7–phospho-cyclin E peptide binding, activator screen; normalized activity (activation), % at 26.1 µM; 650,000 tested, 0.13% active; AID 1259310, 2017; in the data active means normalized activity above about 1.9%;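 further: purified mutant Fbw7 with reduced substrate affinity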
# GPR151 ag = activators of human GPR151, primary screen, cell-based, PathHunter beta-arrestin, luminescence; G-protein coupled receptor 151 (Homo sapiens), Q8TDV0; PathHunter beta-arrestin GPR151 cells; activation, % at 11.2 µM; 650,000 tested, 1% active; in the data active means activation above about 4.9%;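 further: 0% = median of compound wells and 100% = cells with positive control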
# Target sequence (Q8TDV0 whole entry, looked up): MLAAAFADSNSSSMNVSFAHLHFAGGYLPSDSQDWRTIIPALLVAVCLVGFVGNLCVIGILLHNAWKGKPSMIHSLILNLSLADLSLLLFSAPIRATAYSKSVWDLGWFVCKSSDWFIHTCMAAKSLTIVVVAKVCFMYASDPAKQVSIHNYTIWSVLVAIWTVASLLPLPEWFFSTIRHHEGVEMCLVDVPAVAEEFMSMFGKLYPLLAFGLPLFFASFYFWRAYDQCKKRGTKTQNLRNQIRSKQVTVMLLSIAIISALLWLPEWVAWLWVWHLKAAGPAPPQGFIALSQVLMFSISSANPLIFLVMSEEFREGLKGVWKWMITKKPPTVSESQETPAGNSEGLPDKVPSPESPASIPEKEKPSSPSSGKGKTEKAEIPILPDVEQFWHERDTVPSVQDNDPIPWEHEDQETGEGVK
# TEAD-YAP block = TEAD-YAP interaction inhibition, primary screen, TEAD-YAP interaction inhibitor project, luminescence, HEK-TIYL cells | inhibition, % at 9.12 µM | AID 1259422, 2018 | 640,000 tested, 1.4% active | TEAD-Gal4/YAP UAS-luciferase luminescence; in the data active means inhibition above about 32%;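 further: 0% = median of test compound wells and 100% = reference inhibitor wells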
# MITF primary = MITF inhibitors, primary screen, biochemical, AlphaScreen, human. AID 1259374, 2018. 650,000 tested, 0.91% active. inhibition, % at 2.6 µM. AlphaScreen MITF homodimerization, bead proximity signal; in the data active means inhibition above about 50%;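 further: 0% = vehicle wells with protein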
# The depositor's hits bear a star. In the library only some 3.4% were active in any assay of this set; here they are far more common.
SMILES,FBW7 act,GPR151 ag,TEAD-YAP block,MITF primary
CCCn1c(=O)c2c(nc3n(-c4ccc(OC)cc4)c(C)c(C)n23)n(C)c1=O,0.1,-0.4,12.0,-2.1
COc1ccc2nc(C)cc(Nc3ccc(O)cc3)c2c1,-0.1,-0.9,33.8*,1.6
COc1cc(NC(=O)c2cccc(N3CCCC3CO)n2)cc(OC)c1OC (configuration not stated),0.0,-0.4,35.0*,-1.3
CC(=O)NCC(=O)OCC(=O)Nc1ccccc1[N+](=O)[O-],0.0,0.1,6.8,-5.7
COc1ccc(C2/C(=C(/O)c3ccccc3)C(=O)C(=O)N2CCN(C)C)cc1OC (configuration not stated),0.0,0.3,-2.6,6.3
COc1cccc(/C=N/NC(=O)c2ccn(C)n2)c1O,-0.4,-1.3,-29.8,8.8
Cc1ccccc1NC(=O)CSc1nc2cc3c(cc2cc1C#N)OCO3,-0.1,1.3,6.0,-5.9
COc1ccc(C2Nc3ccc(C(=O)c4ccccc4)cc3NC3=C2C(=O)CCC3)cc1OC (configuration not stated),0.0,-1.5,58.6*,-8.7
COc1cc(-c2cc(C(=O)Nc3cc(C)[nH]n3)c3ccccc3n2)cc(OC)c1OC,-0.1,-0.4,32.9*,-4.5
Clc1cc(Nc2ccc3cn[nH]c3c2)ncn1,-0.2,-0.1,-15.8,4.3
COc1cccc(/C=N/NC(=O)c2ccccc2Cl)c1OC,0.2,0.4,-6.8,5.6
O=C(NCCc1ccccc1)c1ccc2c(c1)NC(=O)c1ccccc1S2,0.0,0.5,53.0*,-1.3
CCCOc1ccccc1/C=C1\SC(N)=NC1=O,0.0,0.3,7.3,3.6
O=C(O)c1ccc(S(=O)(=O)c2ccc(C(=O)O)cc2)cc1,0.4,-1.4,-7.1,-1.4
Cc1ccc(NC(=O)CCc2nc3ncccc3c(=O)n2Cc2ccccc2)cc1C,0.0,1.5,4.8,7.9
O=C(NC(=S)Nc1cccnc1)c1ccc(Cl)cc1Cl,0.0,-0.6,-21.7,0.0
COCCCNC(=O)c1cc2cc([N+](=O)[O-])ccc2oc1=O,-0.1,1.2,-6.2,-5.5
O=C(NCc1ccc(Cl)cc1)N1c2ccccc2Sc2ccccc21,0.1,-1.8,-4.8,13.9
C=CCOC(=O)C1=C(C)NC2=C(C(=O)CCC2)C1c1cc(OC)c(OC)cc1[N+](=O)[O-] (configuration not stated),-0.6,1.6,31.9*,10.5
COc1ccc(-c2c(Nc3cccc(SC)c3)c(=O)c2=O)cc1,0.8,0.6,61.0*,14.6
CCCc1[nH]nc2c1C(c1c(OC)cc(OC)cc1OC)C(C#N)=C(N)O2 (configuration not stated),-0.2,0.8,2.7,11.6
COC(=O)c1ccc(Cl)c(NS(=O)(=O)c2ccc(OC)c(Cl)c2)c1,-0.1,1.4,-0.8,-13.7
c1coc(-c2nnc(-c3cc4c(s3)CCCC4)o2)c1,0.0,-7.7,54.1*,-6.5
CCN1C(C(=O)c2ccccc2)=C(NC(=O)c2ccc(Cl)cc2)c2ccccc2S1(=O)=O,0.0,-1.4,7.8,-0.4
Cc1ccc2[nH]c(=O)c(CN(CCO)S(=O)(=O)c3cccc4nsnc34)cc2c1,0.0,1.8,48.1*,11.2
SMILES,FBW7 act,GPR151 ag,TEAD-YAP block,MITF primary
COc1ccc(CN(C(=O)c2cccs2)C2CCS(=O)(=O)C2)cc1 (configuration not stated),0.0,-0.4,-0.1,13.8
CCCCOC(=O)c1ccccc1C(=O)c1ccc2nc(NC(=O)OC)[nH]c2c1,-0.2,0.4,38.7*,3.2
Cc1ccoc1C(=O)Nc1ccc2ccccc2c1,0.0,-9.1,40.6*,8.2
CCc1ccc2c(c1)NC(=O)C2(C)Cc1cccc(C(=O)OC)c1 (configuration not stated),0.2,0.5,44.1*,1.8
c1ccc(-n2cnc3c(NC4CC4)nc(N4CCN(c5ccccn5)CC4)nc32)cc1,0.0,-0.6,37.5*,16.0
Cn1c2c(c(=O)[nH]c1=O)C(c1cccc(Br)c1)C1=C(N2)c2ccccc2C1=O (configuration not stated),0.2,0.3,-6.8,3.4
CCOc1ccc(NC(=O)COC(=O)c2cc(=O)c3ccccc3o2)cc1,0.0,-0.5,13.7,2.0
COc1ccc(C(=O)[C@@H]2[C@@H](c3cccnc3)C(C#N)(C#N)[C@H]3C=Cc4ccccc4N23)cc1,0.3,2.5,58.4*,12.1
CC(=O)N(C1=C(N(C)C)C(=O)c2ccccc2C1=O)c1ccc(Cl)cc1,-0.1,-3.4,72.6*,6.4
COc1ccccc1NC(=O)CN(Cc1ccc(Cl)cc1)S(C)(=O)=O,-0.1,-1.0,10.1,3.1
O=[N+]([O-])c1cc(CN2CCC(c3ccccc3)C2)c(O)c2ncccc12 (configuration not stated),-0.9,1.7,32.1*,55.4*
O=C(NCc1nnc(SCc2cccc(F)c2)o1)c1ccccc1,-0.1,-0.1,55.7*,4.6
O=S(=O)(NCc1csc(-c2cccs2)n1)c1ccc(-c2ccccn2)s1,2.1*,1.0,1.6,10.5
COc1cc(C(=O)Nc2nc(-c3ccccn3)cs2)cc(OC)c1OC,-0.2,-0.5,73.3*,30.9
COc1ccc(/C=C2/SC(=S)N(N)C2=O)cc1OC,-0.3,1.8,-10.7,7.7
CCOc1ccccc1N1CCN(Cc2cc(OC)c(O)c(OC)c2)CC1,0.1,1.1,-2.2,26.7
COc1ccc(NC(=O)CSc2nc3cc4c(cc3cc2C#N)OCCO4)c(OC)c1,0.1,-0.7,83.5*,24.8
COc1cc([N+](=O)[O-])ccc1NC(=O)N1CCc2ccccc21,0.0,-1.3,5.2,15.1
C=CCn1c(=O)c2ccccc2n2c(SCC(=O)Nc3ccc4c(c3)OCCO4)nnc12,-0.1,-1.3,8.0,-0.5
Cc1ccc(NC(=O)/C=C\C(=O)O)cc1,0.0,0.4,-3.0,-1.1
O=C(CCl)N(C1CCCC1)C1CCS(=O)(=O)C1 (configuration not stated),0.5,-0.9,64.7*,4.3
O=C1NC(=O)N(c2cccc(F)c2)C(=O)/C1=C/c1ccc(I)o1,0.2,0.8,11.1,78.4*
N#CCC(=O)N/N=C/c1ccc(N2CCOCC2)o1,0.5,-0.5,0.1,54.1*
CCOC(=O)CNS(=O)(=O)c1cc(-c2nnc(Nc3ccc(Cl)c(Cl)c3)c3ccccc23)ccc1C,2.2*,-0.4,0.7,6.0
O=C(NC1CC1)c1ccc2cncc(-c3ccccc3)c2n1,-0.2,4.5,50.6*,4.8
O=C(O)c1cc(N=Cc2c(O)n(Cc3ccco3)c(=O)[nH]c2=O)ccc1Cl,-0.2,-0.4,5.1,76.2*
Cc1ccc(NC(=O)c2n[nH]c3ccccc23)cc1,0.2,-6.6,45.0*,15.0
CC(C)n1cnc2c(Nc3ccccc3)nc(Nc3cnccn3)nc21,0.5,-0.5,-24.3,8.6
O=C(c1ccco1)N1CCN(c2nccn3c(-c4cccc(F)c4)cnc23)CC1,0.1,0.5,-16.2,2.9

# Compound activity (PubChem BioAssay)
